The structures appear in SMILES notation. The campaign covered roughly 68,000 compounds. About 2,700 (4%) showed an effect of 50% or more. Shown is part of a subset that was picked to be rich in strong results.

This assay concerns Plasmodium berghei. The assay can be described thus: Screen against P. berghei liver stage (PbLuc), transformed with Luciferase, at 2uM. It counts as functional, HepG2. The following applies: tested at 2 uM.
As for `c1cc(-c2cscn2)cc(N2CCC(NCCc3cccs3)CC2)c1`, the INHIBITION is recorded as -15.42%.

As for `O=C(c1ccc(S(=O)(=O)NCCc2ccccn2)cc1)N1CCCC1`, the INHIBITION was 29.41%.

`CC(Cn1cc(Br)cn1)C(=O)Nc1ccc(Br)cn1` (configuration not stated): the INHIBITION turned out to be -84.37%.

In the case of `CN(C)C(=O)COc1ccccc1CN1CCCC2(C1)CN(C)C(=O)O2` (configuration not stated), the INHIBITION is -38.26%.

Consider `COc1ccc(C(=O)NC2CC2)c(OC2CCN(C(C)CO)CC2)c1` (configuration not stated), for which the INHIBITION is -8.53%.

Consider `CN(C)C(=O)CN1C[C@H]2CC[C@@H](C1)N(Cc1c(Cl)cncc1Cl)C2`, for which the INHIBITION was 69.67%.

`Cc1nc(NCc2ccc(C)o2)cc(C2CCNCC2)n1`: the INHIBITION is 7.42%.

Consider `COc1ccc(OCCN(C)CCCn2cnc3c(N)ncnc32)cc1`, for which the INHIBITION is 36.29%.

Regarding `COc1cc(Cl)ccc1CNC(=O)N(C)C(C)CS(C)(=O)=O` (configuration not stated), the INHIBITION was -22.82%.

Consider `Cc1ccc(Cl)cc1NC(=O)C1CSc2ncc(C)c(=O)n2C1` (configuration not stated), for which the INHIBITION came to 61.06%.

As to `CC(=O)N1CCC(Oc2ccc(C#N)cn2)CC1`, the INHIBITION was found to be -1.02%.

In the case of `CNC(=O)[C@@H](C1CC1)N1CCC[C@H]1C(=O)NCC(C)C`, the INHIBITION was 40.28%.

With `Cc1ccc(CN2CCN(Cc3ccc(N(C)C)nc3)CC2=O)cc1C`, the INHIBITION came to 61.3%.

For `COc1ncccc1C(=O)N(C)Cc1nc(-c2ccccn2)no1`, the INHIBITION is reported as 16.37%.

Consider `Cc1cccc(N2CCN(C(=O)NC(C)c3nncn3C)CC2)c1C` (configuration not stated), for which the INHIBITION was 38.76%.

With `c1ccc(-c2nccc(N3CCc4c(ncn4C4CC4)C3)n2)cc1`, the INHIBITION is given as 24.51%.

Turning to `O=C(Nc1cnn(COc2ccc(F)cc2Cl)c1)C1CC1`, the INHIBITION is reported as 25.24%.

For `CC(C)C(C#N)N1CCN(Cc2nccn2CC(F)(F)F)CC1` (configuration not stated), the INHIBITION is recorded as -16.4%.

Take `O=C(CN1CCC(c2ccccc2)CC1)NCc1cc2n(n1)CCNC2`: the INHIBITION is reported as 5.21%.

Take `Cc1n[nH]c2ncc(CNC3CCCN(c4ncccn4)C3)cc12` (configuration not stated): the INHIBITION is listed as 42.17%.

For the molecule `COc1cccc(CN(C)S(=O)(=O)N2CCOCC2)c1`, the INHIBITION was 11.97%.

As for `NC(=O)c1cccc2nc([C@H]3CCN(Cc4ccccn4)C3)[nH]c12`, the INHIBITION was 50.72%.

In the case of `O=C1OC2(CCN(CC3CCCO3)CC2)CN1CCc1ccccc1` (configuration not stated), the INHIBITION came out at -38.59%.

On to `CS(=O)(=O)N1CCC(NCC2(N3CCOCC3)CCCCC2)CC1`, for which the INHIBITION is reported as 7.67%.

With `COc1ccc(N2CCC(N(C)C(=O)C(C)SC)CC2)cc1` (configuration not stated), the INHIBITION was found to be 27.5%.

On to `CO[C@H]1COCCN(C(=O)c2cc(C)oc2C(F)(F)F)C1`, for which the INHIBITION is 35.89%.

`C[C@@H]1C[C@H]2CN(C(=O)C3=CCCCC3)C[C@H]2O1`: the INHIBITION is given as 28.2%.

With `CC(C)c1ncc2c(n1)CN(CC(=O)Nc1ccncc1)CC2`, the INHIBITION is reported as -36.7%.

For `c1ccc(Sc2ccc3c(c2)OCO3)c(CNC2=NCCN2)c1`, the INHIBITION is 33.59%.

In the case of `Cc1noc(C)c1CN1CCc2ncc(CN(C)C)n2CC1`, the INHIBITION is given as 1.48%.

Take `CC(=O)Nc1cnc(Oc2ccccc2F)nc1`: the INHIBITION was 8.41%.

On to `CC(C)c1nn(C)c(N(C)C)c1CNCC(O)c1ccccc1F` (configuration not stated), for which the INHIBITION amounted to 78.51%.

On to `O=C(NCCCN1CCOCC1)c1ccn(COc2ccc(F)cc2)n1`, for which the INHIBITION is 58.42%.

Take `Nc1ncccc1C(=O)NCc1ccc(Br)cc1`: the INHIBITION came to 49.69%.

Regarding `CCOCC(O)CN1CCN(C(=O)c2cnc3n[nH]c(C)c3c2)CC1` (configuration not stated), the INHIBITION is given as 21.89%.

Take `COCC(=O)N1CC[C@]2(O)CCN(Cc3cccnc3OC)C[C@@H]2C1`: the INHIBITION is recorded as 56.49%.

Turning to `CN(C)C(C(=O)N1CCN(CCn2cccc2)CC1)c1ccc(F)cc1` (configuration not stated), the INHIBITION is reported as 31.51%.

For `CCN1CCCC(C)(C(=O)NCc2nncn2CCc2ccccc2)C1` (configuration not stated), the INHIBITION was -4.93%.

Consider `NC(=O)c1nc2c(s1)CCN(Cc1ccccc1)CC2`, for which the INHIBITION is -14.74%.

As for `CN(C)C(C(=O)N1CC(c2ccccn2)C1)c1cccc(F)c1` (configuration not stated), the INHIBITION was 12.35%.

For the molecule `Cc1cnn(CC2CN(C=C3NN=C(c4occc4C)O3)CCO2)c1` (configuration not stated), the INHIBITION is listed as -32.2%.

`CS(=O)(=O)c1nccn1Cc1ccc(OC(F)F)cc1`: the INHIBITION was -35.45%.

For `CC(NCC(=O)NCC(=O)Nc1ccc(F)cc1)c1cccs1` (configuration not stated), the INHIBITION was found to be 16.95%.

`Cc1noc(CCCC(=O)NC(C)c2ccc(Cl)s2)n1` (configuration not stated): the INHIBITION is on record as 15.4%.

With `COc1cc(C(=O)N2CCCS2(=O)=O)ccc1OC(C)C`, the INHIBITION is 21.12%.

As for `CCOc1cccc(CNC(=O)c2cnn(CC)c2C(F)(F)F)c1`, the INHIBITION is recorded as 40.97%.

Consider `COCCN1C[C@@H]2[C@@H](OC)CCN(Cc3ccsc3)[C@@H]2C1`, for which the INHIBITION was found to be 20.91%.

Take `Cc1cnc2[nH]c(C(F)(F)F)c(CN3CCCC(CO)C3)c2c1` (configuration not stated): the INHIBITION is recorded as 18.87%.

On to `Cc1cc(C)c2cc(CNC3CCCCC3)c3nn(C)c(=O)n3c2c1`, for which the INHIBITION is given as 14.26%.

As to `CN1Cc2c(C(=O)Nc3cccnc3)ncn2-c2ccccc2S1(=O)=O`, the INHIBITION was 8.85%.

Turning to `CC(=O)NCC(=O)N1CCCC2(CCC(=O)N(CCc3c[nH]cn3)C2)C1` (configuration not stated), the INHIBITION came to -53.74%.

`Cc1nc(C)c(CN2CCOC[C@H](Oc3ccc(S(C)(=O)=O)cc3)C2)s1`: the INHIBITION is reported as -40.15%.

On to `CN(Cc1ccccc1)C(=O)Cn1nc(N2CCSCC2)ccc1=O`, for which the INHIBITION is recorded as 22.88%.

`CCOc1ncnc2c1CCN(C(=O)CN(C)C)CC2`: the INHIBITION worked out at 19.49%.

Regarding `Cc1cc(CN2C[C@@H]3COC[C@]3(COCc3csc(C)n3)C2)no1`, the INHIBITION was found to be 1.74%.

Regarding `COCc1cccc(NCc2cccnc2)c1`, the INHIBITION is -12.52%.

As for `CCC1CCCCN1Cc1ncc(C(C)(C)C)o1` (configuration not stated), the INHIBITION was found to be 70.27%.

For `CCC[C@@H]1CN(Cc2c[nH]nc2-c2ccc(OC)cc2)C[C@H]1NC(C)=O`, the INHIBITION was 42.4%.

With `COC(=O)C(NC(=O)COC1CCCCC1)c1ccccc1` (configuration not stated), the INHIBITION is recorded as 54.52%.

Take `CC(CNC(=O)c1nnn(-c2ccccc2)c1C(F)(F)F)N(C)C` (configuration not stated): the INHIBITION is listed as -10.14%.

`CC(=O)N1CC2(CCN(C(=O)c3ccoc3)C2)C1`: the INHIBITION is on record as 67.62%.

`CN1CCOC[C@H]1c1nc(-c2cccnc2)c[nH]1`: the INHIBITION is listed as 5.77%.

Turning to `COc1cccc(-c2noc(C3CCN(Cc4ccccc4F)C3)n2)c1` (configuration not stated), the INHIBITION was 35.56%.

Take `CC(C)(C)c1nnc(CN2CCOC(Cn3cncn3)C2)o1` (configuration not stated): the INHIBITION amounted to 62.13%.

As to `CCc1ccsc1C(=O)N1CCN(CC(C)O)CC1` (configuration not stated), the INHIBITION is on record as -10.66%.

For `c1ccc(CN2CCN(C3CCOC4(CCOCC4)C3)CC2)nc1` (configuration not stated), the INHIBITION was found to be -14.69%.

`Cc1nccc(NCc2cc3n(n2)CCCN(S(C)(=O)=O)C3)n1`: the INHIBITION is 8.89%.
